{
  "source": "PubChem BioAssay (EPA / NIEHS)",
  "key": {"[1]": {"test": "ACEA_ER_AUC_viability: ACEA Biosciences xCELLigence Real-Time Cell Analysis on Estrogen Receptor Agonism for Viability (AID 2283782)", "method_in_brief": "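Read-out: real-time electrical impedance (RT-CES) area under curve, loss of signal taken as reduced viability, normalized to DMSO baseline. T-47D cells, charcoal-stripped serum medium, compounds up to 100 uM final, continuous exposure, 80 h.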"}, "[2]": {"test": "STM_H9_NormalizedViability: Cytotoxicity Assessment at 120 hours in the Stemina devTOX quickPredict H9 human embryonic stem cell (hESC)-based Assay (AID 2283784)", "method_in_brief": "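Viability endpoint: background-corrected CellTiter-Fluor RFU expressed relative to the 0.1% DMSO mean on each plate. Undifferentiated H9 cells were treated with daily re-dosing and media change, and loss of signal was fitted.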"}, "AR (gene 367)": {"biological_target": "AR (gene 367) (UniProt P10275)", "sequence (P10275 whole entry, looked up)": "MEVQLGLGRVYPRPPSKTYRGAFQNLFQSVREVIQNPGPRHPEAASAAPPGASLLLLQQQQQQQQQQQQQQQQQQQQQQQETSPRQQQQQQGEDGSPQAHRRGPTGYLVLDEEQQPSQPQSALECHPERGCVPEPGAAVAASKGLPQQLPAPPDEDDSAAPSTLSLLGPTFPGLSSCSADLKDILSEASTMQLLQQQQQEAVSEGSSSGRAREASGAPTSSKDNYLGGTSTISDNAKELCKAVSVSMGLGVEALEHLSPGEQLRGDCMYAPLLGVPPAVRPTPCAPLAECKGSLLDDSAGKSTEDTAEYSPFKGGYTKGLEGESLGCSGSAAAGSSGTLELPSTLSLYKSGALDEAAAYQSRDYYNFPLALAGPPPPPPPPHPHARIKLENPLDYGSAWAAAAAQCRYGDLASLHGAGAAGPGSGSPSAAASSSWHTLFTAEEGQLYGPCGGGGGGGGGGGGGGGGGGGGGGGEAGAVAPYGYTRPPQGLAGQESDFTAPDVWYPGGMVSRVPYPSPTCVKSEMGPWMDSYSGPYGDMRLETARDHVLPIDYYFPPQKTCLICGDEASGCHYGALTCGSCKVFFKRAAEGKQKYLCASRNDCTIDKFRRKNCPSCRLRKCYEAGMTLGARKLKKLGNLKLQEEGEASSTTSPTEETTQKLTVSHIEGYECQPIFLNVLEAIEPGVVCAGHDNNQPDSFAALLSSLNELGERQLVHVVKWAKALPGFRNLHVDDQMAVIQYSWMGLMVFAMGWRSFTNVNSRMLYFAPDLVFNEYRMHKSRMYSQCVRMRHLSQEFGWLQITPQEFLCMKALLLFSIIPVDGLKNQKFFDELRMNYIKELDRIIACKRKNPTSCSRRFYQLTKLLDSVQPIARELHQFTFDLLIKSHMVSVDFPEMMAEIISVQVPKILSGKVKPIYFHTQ", "test": "ACEA_AR_agonist_80hr: ACEA Biosciences xCELLigence Real-Time Cell Analysis on Androgen Receptor Agonism for Proliferation (AID 2283783);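 note: hits increase impedance growth signal above DMSO baseline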", "method_in_brief": "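Impedance (RT-CES) growth signal at 80 h post-dose; 22Rv1 cells, 8-pt 1:4 series, top 100 uM final, DMSO ≤0.5%; duplicate plates; gain-of-signal fit relative to DMSO baseline.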"}},
  "note": "Where “and” joins values, the source holds several entries; their conditions need not be identical. Identical values can stand only once. Results filed as inconclusive are left out. Calls of active or inactive are those of the source. Rule for the calls: active = hit-call score of the fitted dose curve at least 0.9, where 1 is the maximum; inconclusive = response in the unintended direction; inactive = score below 0.9.",
  "data": [
    {"smiles": "CC#C[C@]1(O)CC[C@H]2[C@@H]3CCC4=CC(=O)CCC4=C3[C@@H](c3ccc(N(C)C)cc3)C[C@@]21C", "values": [
      {"measurement": "AC50", "setting": "[1]", "result": "90.5 µM (active) and 83.7 µM (active) and 82.6 µM (active)"}
    ]},
    {"smiles": "COc1ccc([N+](=O)[O-])cc1N", "values": [
      {"measurement": "outcome", "setting": "[2]", "result": "inactive"}
    ]},
    {"smiles": "O=C(/C=C/c1ccc(O)cc1)CC(=O)/C=C/c1ccc(O)cc1", "values": [
      {"measurement": "outcome", "setting": "[1]", "result": "inactive"},
      {"measurement": "outcome", "setting": "AR (gene 367)", "result": "inactive"}
    ]},
    {"smiles": "C=C(C)C(=O)OCCC(F)(F)C(F)(F)C(F)(F)C(F)(F)C(F)(F)C(F)(F)F", "values": [
      {"measurement": "outcome", "setting": "[1]", "result": "inactive"}
    ]},
    {"smiles": "CCc1ccc(CCOc2ccc(CC3SC(=O)NC3=O)cc2)nc1", "note": "(configuration not stated)", "values": [
      {"measurement": "outcome", "setting": "[1]", "result": "inactive"},
      {"measurement": "AC50", "setting": "[2]", "result": "55.8 µM (active)"}
    ]},
    {"smiles": "COc1cc(CCC(=O)CC(=O)CCc2ccc(O)c(OC)c2)ccc1O", "values": [
      {"measurement": "outcome", "setting": "[1]", "result": "inactive"},
      {"measurement": "outcome", "setting": "AR (gene 367)", "result": "inactive"}
    ]},
    {"smiles": "N#C[C@@H]1CC(F)(F)CN1C(=O)CNC1CC2CCC(C1)N2c1ncccn1", "note": "(some centres not stated)", "values": [
      {"measurement": "outcome", "setting": "AR (gene 367)", "result": "inactive"},
      {"measurement": "outcome", "setting": "[2]", "result": "inactive"}
    ]},
    {"smiles": "Nc1cccc2c(N)cccc12", "values": [
      {"measurement": "outcome", "setting": "[1]", "result": "inactive"},
      {"measurement": "AC50", "setting": "AR (gene 367)", "result": "0.115 µM (active)"},
      {"measurement": "outcome", "setting": "[2]", "result": "inactive"}
    ]},
    {"smiles": "CCN(CC)CCNc1ccc(CNC=O)c2sc3ccc(OC)cc3c(=O)c12", "values": [
      {"measurement": "AC50", "setting": "[1]", "result": "83.2 µM (active)"},
      {"measurement": "AC50", "setting": "[2]", "result": "8.22 µM (active)"}
    ]},
    {"smiles": "CCCCCCC(=O)O", "values": [
      {"measurement": "outcome", "setting": "[1]", "result": "inactive"}
    ]},
    {"smiles": "CCCCC[C@H](O)CC(=O)CCc1ccc(O)c(OC)c1", "values": [
      {"measurement": "outcome", "setting": "[1]", "result": "inactive"},
      {"measurement": "outcome", "setting": "AR (gene 367)", "result": "inactive"}
    ]},
    {"smiles": "C[C@@H]1C[C@H]2[C@@H]3CCC4=CC(=O)C=C[C@]4(C)[C@@]3(F)[C@@H](O)C[C@]2(C)[C@@]1(O)C(=O)COP(=O)(O)O", "values": [
      {"measurement": "outcome", "setting": "[1]", "result": "inactive"},
      {"measurement": "AC50", "setting": "[2]", "result": "15.2 µM (active)"}
    ]},
    {"smiles": "c1ccc2c(c1)ccc1ccccc12", "values": [
      {"measurement": "outcome", "setting": "[1]", "result": "inactive"},
      {"measurement": "AC50", "setting": "[2]", "result": "79.9 µM (active)"}
    ]},
    {"smiles": "C#C[C@]1(O)CC[C@H]2[C@@H]3CCC4=CC(=O)CC[C@@H]4[C@H]3CC[C@@]21C", "values": [
      {"measurement": "AC50", "setting": "[2]", "result": "82 µM (active)"}
    ]},
    {"smiles": "CN1CCC[C@H]1c1cccnc1", "values": [
      {"measurement": "outcome", "setting": "[1]", "result": "inactive"},
      {"measurement": "outcome", "setting": "[2]", "result": "inactive"}
    ]},
    {"smiles": "NCC(F)(F)C(F)(F)C(F)(F)C(F)(F)C(F)(F)C(F)(F)C(F)(F)F", "values": [
      {"measurement": "outcome", "setting": "[1]", "result": "inactive"}
    ]}
  ]
}
